According to PubChem BioAssay AID1159580 (chemical genetic matrix, 2015):
Screen size: about 5,500 compounds; about 2,000 (36%) were called active. About 18% were inconclusive and are not listed. Rule as the data show it: active = normalized growth mostly below about 0.91 (no sharp cut-off); inconclusive = no clear call, values can overlap the other calls; inactive = mostly above about 0.92. This is one part of the list.

Assay: chemical genetic growth profiling, strain panel (AID 1159580);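 also: tested at 20 µM; growth read once vehicle control cultures reached saturation at 30 °C; 1 = growth at the plate median or of vehicle wells; lower values mean less growth of the strain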
Details: growth OD
[1] = S. cerevisiae deletion strains, locus YDL101C, strain DUN1, stronger effect = lower value
[2] = S. cerevisiae deletion strains, locus YHR030C, strain SLT2, stronger effect = lower value

Measured: normalized growth

Cc1onc(-c2c(Cl)cccc2Cl)c1C(=O)NNc1c(Cl)cccc1Cl
inactive: S. cerevisiae deletion strains, locus YAR019C, strain CDC15, stronger effect = lower value 0.962 | S. cerevisiae deletion strains, locus YBL105C, strain PKC1, stronger effect = lower value 0.978 | S. cerevisiae deletion strains, locus YBR135W, strain CKS1, stronger effect = lower value 0.986 | S. cerevisiae deletion strains, locus YBR136W, strain MEC1, stronger effect = lower value 0.977 | S. cerevisiae deletion strains, locus YBR160W, strain CDC28, stronger effect = lower value 0.975 | S. cerevisiae deletion strains, locus YDL017W, strain CDC7, stronger effect = lower value 0.977 | S. cerevisiae deletion strains, locus YDL028C, strain MPS1, stronger effect = lower value 0.97 | [1] 0.976 | S. cerevisiae deletion strains, locus YDL108W, strain KIN28, stronger effect = lower value 0.971 | S. cerevisiae deletion strains, locus YDL132W, strain cdc53, stronger effect = lower value 0.978 | S. cerevisiae deletion strains, locus YDL214C, strain PRR2, stronger effect = lower value 0.941 | S. cerevisiae deletion strains, locus YDR052C, strain DBF4, stronger effect = lower value 0.99 | S. cerevisiae deletion strains, locus YDR054C, strain cdc34, stronger effect = lower value 0.972 | S. cerevisiae deletion strains, locus YDR226W, strain ADK1, stronger effect = lower value 0.982 | S. cerevisiae deletion strains, locus YDR477W, strain SNF1, stronger effect = lower value 0.932 | S. cerevisiae deletion strains, locus YER123W, strain YCK3, stronger effect = lower value 0.961 | S. cerevisiae deletion strains, locus YER133W, strain GLC7, stronger effect = lower value 0.961 | S. cerevisiae deletion strains, locus YFL009W, strain cdc4, stronger effect = lower value 0.974 | S. cerevisiae deletion strains, locus YFL029C, strain CAK1, stronger effect = lower value 0.983 | S. cerevisiae deletion strains, locus YFR003C, strain YPI1, stronger effect = lower value 0.98 | S. cerevisiae deletion strains, locus YFR019W, strain FAB1, stronger effect = lower value 0.972 | S. cerevisiae deletion strains, locus YFR028C, strain CDC14, stronger effect = lower value 0.97 | S. cerevisiae deletion strains, locus YGR040W, strain KSS1, stronger effect = lower value 0.941 | S. cerevisiae deletion strains, locus YGR052W, strain FMP48, stronger effect = lower value 0.998 | S. cerevisiae deletion strains, locus YGR092W, strain DBF2, stronger effect = lower value 0.987 | S. cerevisiae deletion strains, locus YHR079C, strain IRE1, stronger effect = lower value 0.957 | S. cerevisiae deletion strains, locus YHR082C, strain KSP1, stronger effect = lower value 1.01 | S. cerevisiae deletion strains, locus YHR205W, strain SCH9, stronger effect = lower value 0.956 | S. cerevisiae deletion strains, locus YIL147C, strain SLN1, stronger effect = lower value 0.977 | S. cerevisiae deletion strains, locus YJL095W, strain BCK1, stronger effect = lower value 0.907 | S. cerevisiae deletion strains, locus YJL128C, strain PBS2, stronger effect = lower value 0.923 | S. cerevisiae deletion strains, locus YJL157C, strain FAR1, stronger effect = lower value 0.976 | S. cerevisiae deletion strains, locus YJR016C, strain ILV3, stronger effect = lower value 0.988 | S. cerevisiae deletion strains, locus YJR066W, strain TOR1 (second series), stronger effect = lower value 0.96 | S. cerevisiae deletion strains, locus YJR066W, strain TOR1, stronger effect = lower value 0.957 | S. cerevisiae deletion strains, locus YKL048C, strain ELM1, stronger effect = lower value 0.981 | S. cerevisiae deletion strains, locus YKL067W, strain YNK1, stronger effect = lower value 0.941 | S. cerevisiae deletion strains, locus YKL101W, strain HSL1, stronger effect = lower value 0.949 | S. cerevisiae deletion strains, locus YKL193C, strain SDS22, stronger effect = lower value 0.986 | S. cerevisiae deletion strains, locus YKL203C, strain TOR2, stronger effect = lower value 1.03 | S. cerevisiae deletion strains, locus YLR133W, strain CKI1, stronger effect = lower value 0.976 | S. cerevisiae deletion strains, locus YLR403W, strain SFP1, stronger effect = lower value 0.967 | S. cerevisiae deletion strains, locus YML070W, strain DAK1, stronger effect = lower value 0.942 | S. cerevisiae deletion strains, locus YMR001C, strain CDC5, stronger effect = lower value 0.976 | S. cerevisiae deletion strains, locus YMR205C, strain PFK2 (second series), stronger effect = lower value 0.963 | S. cerevisiae deletion strains, locus YMR277W, strain FCP1, stronger effect = lower value 0.967 | S. cerevisiae deletion strains, locus YNL006W, strain LST8, stronger effect = lower value 0.979 | S. cerevisiae deletion strains, locus YNL020C, strain ARK1, stronger effect = lower value 0.988 | S. cerevisiae deletion strains, locus YNL161W, strain CBK1, stronger effect = lower value 0.989 | S. cerevisiae deletion strains, locus YNL183C, strain NPR1, stronger effect = lower value 1 | S. cerevisiae deletion strains, locus YNL207W, strain RIO2, stronger effect = lower value 0.991 | S. cerevisiae deletion strains, locus YNL222W, strain SSU72, stronger effect = lower value 0.977 | S. cerevisiae deletion strains, locus YNL307C, strain MCK1 (second series), stronger effect = lower value 0.972 | S. cerevisiae deletion strains, locus YOL078W, strain AVO1, stronger effect = lower value 0.982 | S. cerevisiae deletion strains, locus YOL136C, strain PFK27, stronger effect = lower value 0.956 | S. cerevisiae deletion strains, locus YOR061W, strain CKA2, stronger effect = lower value 0.974 | S. cerevisiae deletion strains, locus YOR119C, strain RIO1, stronger effect = lower value 0.957 | S. cerevisiae deletion strains, locus YOR231W, strain MKK1, stronger effect = lower value 0.927 | S. cerevisiae deletion strains, locus YOR329C, strain SCD5, stronger effect = lower value 0.981 | S. cerevisiae deletion strains, locus YPL031C, strain PHO85, stronger effect = lower value 0.937 | S. cerevisiae deletion strains, locus YPL153C, strain RAD53, stronger effect = lower value 0.921 | S. cerevisiae deletion strains, locus YPL204W, strain HRR25, stronger effect = lower value 0.945 | S. cerevisiae deletion strains, locus YPL209C, strain IPL1, stronger effect = lower value 0.986 | S. cerevisiae deletion strains, locus YPL256C, strain CLN2, stronger effect = lower value 0.858 | S. cerevisiae deletion strains, locus YPR025C, strain CCL1, stronger effect = lower value 0.976 | S. cerevisiae deletion strains, locus YPR106W, strain ISR1, stronger effect = lower value 0.96 | S. cerevisiae deletion strains, locus YPR111W, strain DBF20, stronger effect = lower value 0.956 | S. cerevisiae deletion strains, strain NNK1, stronger effect = lower value 0.986 | S. cerevisiae deletion strains, strain TSCII, stronger effect = lower value 0.983
active: [2] 0.794 | S. cerevisiae deletion strains, locus YLR113W, strain HOG1, stronger effect = lower value 0.827

Cc1onc(-c2c(F)cccc2Cl)c1C(=O)c1ccc(F)cc1
inactive: S. cerevisiae deletion strains, locus YAL013W, strain DEP1, stronger effect = lower value 0.939 | S. cerevisiae deletion strains, locus YBR229C, strain ROT2, stronger effect = lower value 0.98 | [1] 0.991 | S. cerevisiae deletion strains, locus YDR150W, strain NUM1, stronger effect = lower value 0.963 | S. cerevisiae deletion strains, locus YEL061C, strain CIN8, stronger effect = lower value 0.979 | S. cerevisiae deletion strains, locus YGR078C, strain PAC10, stronger effect = lower value 0.973 | S. cerevisiae deletion strains, locus YGR229C, strain SMI1, stronger effect = lower value 0.969 | [2] 0.696 | S. cerevisiae deletion strains, locus YHR087W, strain rtc3, stronger effect = lower value 0.959 | S. cerevisiae deletion strains, locus YJL187C, strain SWE1, stronger effect = lower value 0.975 | S. cerevisiae deletion strains, locus YJR043C, strain POL32, stronger effect = lower value 0.956 | S. cerevisiae deletion strains, locus YJR075W, strain HOC1, stronger effect = lower value 0.937 | S. cerevisiae deletion strains, locus YKL190W, strain CNB1, stronger effect = lower value 0.974 | S. cerevisiae deletion strains, locus YLR039C, strain RIC1, stronger effect = lower value 0.807 | S. cerevisiae deletion strains, locus YLR058C, strain SHM2 (second series), stronger effect = lower value 0.987 | S. cerevisiae deletion strains, locus YLR085C, strain ARP6, stronger effect = lower value 0.8 | S. cerevisiae deletion strains, locus YML094W, strain GIM5, stronger effect = lower value 0.972 | S. cerevisiae deletion strains, locus YMR219W, strain ESC1, stronger effect = lower value 0.996 | S. cerevisiae deletion strains, locus YMR263W, strain SAP30, stronger effect = lower value 0.978 | S. cerevisiae deletion strains, locus YMR307W, strain GAS1, stronger effect = lower value 0.708 | S. cerevisiae deletion strains, locus YNL153C, strain GIM3, stronger effect = lower value 0.973 | S. cerevisiae deletion strains, locus YNL298W, strain CLA4 (second series), stronger effect = lower value 0.93 | S. cerevisiae deletion strains, locus YNL322C, strain KRE1, stronger effect = lower value 0.97 | S. cerevisiae deletion strains, locus YNR030W, strain Alg12, stronger effect = lower value 0.949 | S. cerevisiae deletion strains, locus YPL055C, strain LGE1, stronger effect = lower value 0.929 | S. cerevisiae deletion strains, locus YPL241C, strain CIN2, stronger effect = lower value 0.964 | S. cerevisiae deletion strains, locus YPR135W, strain CTF4, stronger effect = lower value 0.817 | S. cerevisiae strains, strain wild type, stronger effect = lower value 0.959
active: S. cerevisiae deletion strains, locus YLR262C, strain YPT6, stronger effect = lower value 0.787
